The nature of test [1]: anti-His antibody binders, primary screen, artefact control for SMM control protein annotation, biochemical, small-molecule microarray, 635 nm fluorescence (AID 1128).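 Further: score merges feature fluorescence with signal-to-noise for each printed compound spot.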 To be noted: anti-His Alexa647 antibody binding, higher = more signal.
Test [2] deals with Human papillomavirus type 1a E7 protein (residues 1-88). As to the kind of experiment: HPV1a E7 small-molecule binders, primary screen, biochemical, small-molecule microarray, residues 1-88, 635 nm (AID 1129). To be noted: small-molecule microarray binding, fluorescence 635 nm; higher = more signal.
Test [3] concerns the target Focal adhesion kinase 1 (Homo sapiens) (UniProt Q05397). As to the kind of experiment: small-molecule microarray binders of FAK, primary screen, biochemical, 635/667 nm fluorescence, BSA, DTT (AID 1130).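 Further: composite of spot emission at 667 nm and signal to noise over triplicate slides.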 Particulars: PTK2 binding, 635 nm fluorescence, higher = more signal.
The subject of test [4] is Fibrinogen (Alexa647-labelled). As to the kind of experiment: fibrinogen binders on compound microarrays, profiling panel, artefact control for SMM control-protein annotation, biochemical, small-molecule microarray, 635/667 nm fluorescence (AID 1131).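 Further: z-score merges 667 nm fluorescence with per-spot signal-to-noise over triplicate slides.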 Particulars: fibrinogen-A647 binding fluorescence, higher = more signal.
The target in test [5] is Follistatin (Homo sapiens) (UniProt P19883). In words: follistatin binders on small-molecule microarrays, primary screen, biochemical, small-molecule microarray, 635/667 nm fluorescence (AID 1132). Particulars: FST binding, 635 nm fluorescence, higher = more signal.
Test [6] has as its target Fibroblast growth factor 2 (Homo sapiens) (UniProt P09038). As to the kind of experiment: FGF2 binders on small-molecule microarrays, primary screen, biochemical, small-molecule microarray, 635/667 nm fluorescence (AID 1133). Particulars: small-molecule microarray binding, FGF2, fluorescence 635/667; higher = more signal.
Test [7] is described as follows: mitochondrial membrane potential change in A549 cells, profiling panel, cell-based, JC-1 fluorescence, basal, 24 h, 100 nL (AID 1138).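 Further: A549 lung adenocarcinoma cells under basal conditions with no added stimulus; test concentration not given here.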 To be noted: higher = more signal.
For the next test, the system named is Lefty1. In words: Lefty1 binders on small-molecule microarrays, primary screen, biochemical, small-molecule microarray, 635/667 nm fluorescence (AID 1139). To be noted: small-molecule microarray binding, fluorescence 635/667; higher = more signal.
Test [8] has as its system wheat germ agglutinin (Triticum aestivum), Alexa647-labelled. In words: wheat germ agglutinin binders on compound microarrays, profiling panel, artefact control for SMM control-protein annotation, biochemical, small-molecule microarray, 635/667 nm fluorescence (AID 1140).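 Further: score merges 667 nm feature emission with signal to noise over triplicate slides.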 Particulars: WGA-A647 binding, 635 nm fluorescence, higher = more signal.
Test [9] deals with Luciferin 4-monooxygenase (Photinus pyralis) (UniProt P08659). In words: firefly luciferase enzyme inhibitors, primary screen, biochemical, luminescence, purified enzyme, 2006 set (AID 1141).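 Further: cell-free assay with purified firefly luciferase at 100 ng per well in PBS; test concentration not given here.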 Particulars: SteadyGlo luminescence, 30 min, higher = more signal, called active from +8 up or from −8 down.
The test system of test [10] is Wnt5a (protein binding on small-molecule microarray). In words: Wnt5a binders on small-molecule microarray, primary screen, biophysical, 635/667 nm fluorescence (AID 1142).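 Further: fluorescence read at 667 nm with signal to noise per printed feature.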 Particulars: 635 nm fluorescence, higher = more signal.
Test [11] can be described thus: cell viability in Huh7 cells, primary screen, cytotoxicity control for HCV replication inhibitor project, CellTiter-Glo luminescence, basal, 48 h (AID 1143).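 Further: Huh7 hepatoma cells carrying a hepatitis C replication reporter with no stimulus; test concentration not given here.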 To be noted: Huh7 HCV replicon, higher = more signal, called active from +8 up or from −8 down.
Test [12] can be described thus: P. aeruginosa biofilm formation inhibitors, primary screen, PAO1 strain, BacTiter-Glo luminescence, LB-PBS (AID 1144). Particulars: 12 h, higher = more signal.
Test [13] is described as follows: CREB reporter modulators without forskolin, primary screen, cell-based, PC12, CRE-LacZ reporter, unstimulated (AID 1145). Particulars: no forskolin, luminescence, 4.5 h, higher = more signal, called active from +8 up or from −8 down.
Test [14] in a line: CREB reporter modulators under forskolin, primary screen, cell-based, PC12, CRE-LacZ reporter, forskolin-stimulated (AID 1146).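 Further: PC12 cells with 6xCRE LacZ reporter stimulated by forskolin 10 µM; beta-galactosidase reporter signal reflecting CREB driven transcription.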 To be noted: luminescence, 4.5 h, higher = more signal, called active from +8 up or from −8 down.
Test [15] concerns the target Streptavidin (Streptomyces avidinii) (UniProt P22629). In words: streptavidin binders on small-molecule microarray, primary screen, artefact control for SMM compound annotation, biophysical, 635/667 nm fluorescence (AID 1147).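 Further: signal reflects streptavidin binding to arrayed compounds as a control protein.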 To be noted: streptavidin binding, higher = more signal.
Test [16] is described as follows: small-molecule binders of probe aInhba, primary screen, biochemical, small-molecule microarray, 635/667 nm fluorescence (AID 1148).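 Further: score merges 667nm spot fluorescence with signal-to-noise for antibody binding to printed compounds.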 Particulars: higher = more signal.
Test [17] concerns the target Torsin-1A (Homo sapiens) (UniProt O14656). In words: torsin A binders from cell lysate, primary screen, small-molecule microarray, wild-type, 635/667 nm (AID 1149). To be noted: COS7 hTOR1A-WT lysate, 635 nm fluorescence, higher = more signal.
For test [18] the target is unchanged. In words: small-molecule binders of mutant TOR1A in lysate, primary screen, cell lysate, small-molecule microarray, COS7 lysate, 635/667 nm fluorescence (AID 1150).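 Further: score pools 667 nm emission and signal to noise measuring lysate protein binding.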 Particulars: COS7 hTOR1A mutant lysate, 635 nm fluorescence, higher = more signal.
Test [19] has as its system Sonic hedgehog protein (Shh). In words: small-molecule binders of Shh protein, primary screen, biochemical, small-molecule microarray, 635/667 nm fluorescence (AID 1151).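 Further: Shh protein binding to compounds spotted on small-molecule microarray slides; score combines spot fluorescence intensity with signal-to-noise across triplicate slides.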 To be noted: small-molecule microarray binding, 635 nm fluorescence; higher = more signal.

Active and inactive are the calls of the source. Unless noted, how the calls were made is not given here.

Sequence of Streptavidin (Streptomyces avidinii) (P22629 whole entry, looked up): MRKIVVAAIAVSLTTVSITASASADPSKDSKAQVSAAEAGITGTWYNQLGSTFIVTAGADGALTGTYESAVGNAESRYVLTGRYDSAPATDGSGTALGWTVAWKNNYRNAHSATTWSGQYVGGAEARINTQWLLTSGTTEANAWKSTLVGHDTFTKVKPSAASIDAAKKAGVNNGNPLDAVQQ
Sequence of Focal adhesion kinase 1 (Homo sapiens) (Q05397 whole entry, looked up): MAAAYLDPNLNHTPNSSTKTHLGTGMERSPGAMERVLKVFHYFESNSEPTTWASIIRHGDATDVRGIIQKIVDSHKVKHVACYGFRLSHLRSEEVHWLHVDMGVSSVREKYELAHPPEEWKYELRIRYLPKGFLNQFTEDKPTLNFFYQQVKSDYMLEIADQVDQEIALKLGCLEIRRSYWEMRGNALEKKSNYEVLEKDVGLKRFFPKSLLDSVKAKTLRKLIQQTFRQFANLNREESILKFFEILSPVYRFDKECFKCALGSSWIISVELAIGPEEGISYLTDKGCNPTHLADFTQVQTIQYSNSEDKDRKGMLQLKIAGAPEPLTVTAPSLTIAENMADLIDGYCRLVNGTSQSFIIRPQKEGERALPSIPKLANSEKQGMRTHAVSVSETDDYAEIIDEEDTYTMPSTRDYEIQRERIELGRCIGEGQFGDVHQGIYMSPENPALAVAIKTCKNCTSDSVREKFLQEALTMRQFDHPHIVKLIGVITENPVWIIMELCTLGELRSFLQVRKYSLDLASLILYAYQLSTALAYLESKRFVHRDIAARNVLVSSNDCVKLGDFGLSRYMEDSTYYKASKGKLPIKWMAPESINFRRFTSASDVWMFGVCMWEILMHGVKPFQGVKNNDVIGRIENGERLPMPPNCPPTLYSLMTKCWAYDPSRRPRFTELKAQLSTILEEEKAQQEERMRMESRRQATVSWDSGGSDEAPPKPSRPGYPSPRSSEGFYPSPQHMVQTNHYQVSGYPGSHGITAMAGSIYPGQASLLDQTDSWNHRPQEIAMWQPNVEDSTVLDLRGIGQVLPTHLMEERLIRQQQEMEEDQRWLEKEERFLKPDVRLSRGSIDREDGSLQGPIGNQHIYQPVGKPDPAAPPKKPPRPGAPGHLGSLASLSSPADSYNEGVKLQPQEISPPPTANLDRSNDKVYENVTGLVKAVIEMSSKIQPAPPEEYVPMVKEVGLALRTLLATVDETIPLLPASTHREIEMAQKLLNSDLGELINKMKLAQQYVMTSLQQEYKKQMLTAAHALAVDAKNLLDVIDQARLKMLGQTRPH
Sequence of Torsin-1A (Homo sapiens) (O14656 whole entry, looked up): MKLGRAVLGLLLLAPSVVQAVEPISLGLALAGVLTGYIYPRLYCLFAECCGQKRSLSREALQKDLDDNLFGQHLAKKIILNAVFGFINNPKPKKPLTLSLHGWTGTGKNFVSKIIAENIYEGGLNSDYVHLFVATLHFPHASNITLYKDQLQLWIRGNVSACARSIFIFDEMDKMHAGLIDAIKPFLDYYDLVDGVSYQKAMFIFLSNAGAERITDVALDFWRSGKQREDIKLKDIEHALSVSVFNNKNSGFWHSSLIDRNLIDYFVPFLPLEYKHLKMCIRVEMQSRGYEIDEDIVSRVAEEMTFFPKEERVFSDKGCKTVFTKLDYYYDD
Sequence of Fibroblast growth factor 2 (Homo sapiens) (P09038 whole entry, looked up): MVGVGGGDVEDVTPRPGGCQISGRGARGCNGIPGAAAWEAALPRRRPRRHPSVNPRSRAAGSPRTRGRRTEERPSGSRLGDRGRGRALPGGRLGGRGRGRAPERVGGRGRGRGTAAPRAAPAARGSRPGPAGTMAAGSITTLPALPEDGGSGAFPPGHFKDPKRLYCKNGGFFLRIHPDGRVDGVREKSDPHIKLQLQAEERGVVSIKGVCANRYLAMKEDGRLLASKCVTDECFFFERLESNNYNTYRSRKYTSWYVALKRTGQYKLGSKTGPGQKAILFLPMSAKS
Sequence of Follistatin (Homo sapiens) (P19883 whole entry, looked up): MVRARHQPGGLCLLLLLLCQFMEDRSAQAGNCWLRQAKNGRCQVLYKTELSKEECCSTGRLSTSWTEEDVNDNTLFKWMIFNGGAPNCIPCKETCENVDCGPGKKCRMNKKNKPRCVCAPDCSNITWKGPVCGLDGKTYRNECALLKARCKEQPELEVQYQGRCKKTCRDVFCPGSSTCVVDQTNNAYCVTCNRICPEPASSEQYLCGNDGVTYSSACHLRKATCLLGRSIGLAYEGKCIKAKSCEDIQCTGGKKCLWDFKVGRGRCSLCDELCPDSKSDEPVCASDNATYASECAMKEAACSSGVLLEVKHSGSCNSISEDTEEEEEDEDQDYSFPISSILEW
Sequence of Luciferin 4-monooxygenase (Photinus pyralis) (P08659 whole entry, looked up): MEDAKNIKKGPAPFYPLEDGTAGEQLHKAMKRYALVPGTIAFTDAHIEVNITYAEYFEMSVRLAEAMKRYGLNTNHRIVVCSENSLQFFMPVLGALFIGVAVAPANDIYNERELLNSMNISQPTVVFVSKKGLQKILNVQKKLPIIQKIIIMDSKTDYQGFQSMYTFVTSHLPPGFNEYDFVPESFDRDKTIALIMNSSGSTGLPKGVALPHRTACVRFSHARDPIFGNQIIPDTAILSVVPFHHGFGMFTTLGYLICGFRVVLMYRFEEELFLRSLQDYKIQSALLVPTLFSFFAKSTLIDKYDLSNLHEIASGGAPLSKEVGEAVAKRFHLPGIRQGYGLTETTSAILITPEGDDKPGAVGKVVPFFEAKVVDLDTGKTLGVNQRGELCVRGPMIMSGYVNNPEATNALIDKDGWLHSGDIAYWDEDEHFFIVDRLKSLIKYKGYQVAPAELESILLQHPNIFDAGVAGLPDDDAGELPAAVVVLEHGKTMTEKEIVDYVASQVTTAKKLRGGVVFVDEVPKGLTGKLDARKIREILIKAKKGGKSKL

Turning to `Cc1ccc(S[C@]2(C(=O)NC3CC3)CC(=O)N(C3Cc4ccccc4C3)[C@@H]2c2ccc(CO)cc2)cc1`, the composite z-score is -0.172 in test [1]; 0.445 in test [2]; 0.0342 in [3]; -0.424 in test [4]; -0.584 in [5]; -0.3 in [6]. Besides, the composite z-score with Lefty1 is -1.35; in [8] it was -0.0705; in [10], -0.0244; in test [15] it was -0.75; in [16], -0.0136; with Torsin-1A (Homo sapiens) [17], -0.382. Further, the composite z-score is 0.23 with Torsin-1A (Homo sapiens) [18] and -0.766 in [19]. Also, the z-score in test [7] is 2.42; in test [9], -1.28 (inactive); in [11] it was -1.6 (inactive); in test [12], -0.401 (inactive); in test [13], 0.324 (inactive); in [14], -0.906 (inactive).
Turning to `CC(=O)N1Cc2ccccc2C[C@@]2(COC(c3ccc(OCCCO)cc3)=N2)C1=O`, the composite z-score in test [1] is 1.93; in test [2], 1.18; in test [3] it was 0.994; in test [4] it was 0.842; in test [5] it was 1.26; in test [6], 0.701. The composite z-score is 0.0786 with Lefty1; 1.29 in test [8]; 0.36 in test [10]; 1.23 in test [15]; 0.407 in test [16]; 0.135 with Torsin-1A (Homo sapiens) [17]. Further, the results for the composite z-score (with Torsin-1A (Homo sapiens) [18]; in test [19]) were 0.997 and 0.504, respectively. For the same molecule, the z-score in [7] is -0.956; in test [9] it was -2.19 (inactive); in [11] it was -2.57 (inactive); in test [12] it was -0.957 (inactive); in test [13], 1.82 (inactive); in test [14], -1.42 (inactive).
On to `CC[C@@H]1C=C(C(=O)O)[C@H](c2ccco2)N1S(=O)(=O)c1ccc(C)cc1`, for which the composite z-score was 0.2 in test [1]; -0.522 in [2]; 1.32 in test [3]; -1.13 in [4]; 1 in [5]; -0.152 in test [6]. Further, the composite z-score with Lefty1 is -0.165; in test [8], 0.839; in test [10], -0.291; in [15], 0.402; in test [16] it was 0.0228; in the test with Torsin-1A (Homo sapiens) [17] it was -0.282. Also, the composite z-score came out at 0.222 with Torsin-1A (Homo sapiens) [18] and 0.374 in test [19]. Further, the z-score is -1.09 in test [7]; 1.09 (inactive) in [9]; 0.433 (inactive) in test [11]; -0.187 (inactive) in test [12]; -0.518 (inactive) in test [13]; 1.1 (inactive) in test [14].
For the molecule `COc1ccc(C(O)C2C=CC3C(=O)N(c4ccccc4)C(=O)C3N2Nc2ccc(C(C)C)cc2)cc1OCc1ccccc1` (stereo not given), the composite z-score in test [1] was 0.893; in [2] it was 1.17; in [3], -0.149; in [4], 0.973; in test [5], 1.22; in test [6], 0.254. For the same molecule, the composite z-score in the test on Lefty1 was 0.094; in test [8], 1.22; in [10] it was 0.409; in test [15] it was 1.89; in test [16], 0.341; in the test with Torsin-1A (Homo sapiens) [17], 0.385. Moreover, the results for the composite z-score (in the test with Torsin-1A (Homo sapiens) [18]; in test [19]) were 0.554 and 0.55, respectively. The z-score in test [7] is -0.182; in [9], -1.96 (inactive); in [11] it was -0.0843 (inactive); in test [12] it was -2.09 (inactive); in [13] it was 1.4 (inactive); in test [14], -0.465 (inactive).
For the molecule `CC(C)(C)OC(=O)CC[C@]12N=C(c3ccc(OCCCO)cc3)O[C@H]1c1ccccc1N(CCS(=O)(=O)c1ccccc1)C2=O`, the composite z-score in [1] amounted to 1.99; in [2], 1.24; in [3], 0.895; in test [4] it was 0.957; in test [5], 1.17; in [6] it was 0.596. The composite z-score in the test on Lefty1 worked out at 0.5; in test [8], 1.08; in [10] it was 0.628; in test [15] it was 0.579; in [16], 0.0785; in the test with Torsin-1A (Homo sapiens) [17], 0.698. The composite z-score with Torsin-1A (Homo sapiens) [18] turned out to be 0.811; in [19], 1.2. Moreover, the z-score in test [7] was 0.95; in test [9], -8.32 (active); in [11], -2.91 (inactive); in test [12], -0.556 (inactive); in test [13], 3.64 (inactive); in test [14] it was -1.42 (inactive).

These data come from PubChem BioAssay.
